# Measured values: PubChem BioAssay (NCATS)
# Several values for one entry are separate records, joined by “and”; a condition that tells them apart may be missing. Identical values can stand only once. Inconclusive results are not listed. A call without a number means that no potency is given here. Activity calls are given as the source filed them. Unless noted, calls follow the shape of the full dose curve.
# Tests used:
# [1] = Cytotoxicity counterscreen for inhibitors of SARS-CoV-2 cell entry (AID 1645845); also: nearly all actives have a fitted effect of over 50% in size; also: potency is read from the fitted curve at half-maximal effect
# Summary of the method: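 After a 15 min room-temperature ATPLite 1step step, luminescence reflected ATP remaining in HEK293-ACE2 cells exposed to compound for 1 h plus 48 h at 37 C, with percent activity set by cell and no-cell controls.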
# [2] = Primary qHTS to identify inhibitors of SARS-CoV-2 cell entry (AID 1645846); conditions: activity change, negative = inhibition: at 57.1 µM (top of the series) unless noted; also: nearly all actives have a fitted effect of over 45% in size; also: potency is read from the fitted curve at half-maximal effect
# Summary of the method: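 Data are normalized to wells receiving SARS-CoV-2-S pseudoparticles and those given bald particles. Entry signal was luciferase luminescence in stable hACE2 Expi293F cells, 48 hr post-infection, after 1 hr compound pretreatment.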
# [3] = biological target: Calcium and integrin-binding protein 1 (Homo sapiens) (UniProt Q99828); experiment: Primary qHTS for Identification of Calcium Integrin Binding Protein 1 (CIB1) Competitor (AID 1508620; active = well fitted curve in the direction sought with a large enough effect; an effect the other way counts as inactive or inconclusive;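 also: GST tagged CIB1 binding a fluorescein labelled alphaIIb integrin peptide tracer; top concentration of the series differs between compounds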)
# Summary of the method: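 Fluorescence polarization competition: CIB1-GST (1 uM final) preincubated with compound 15 min at room temperature, then FITC-labeled alphaIIb peptide (100 nM final) added for another 15 min. Polarization read at Ex 480/Em 540.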
# [4] = Primary qHTS for small molecule stabilizers of the endoplasmic reticulum resident proteome: Secreted ER Calcium Modulated Protein (SERCaMP) assay (AID 1508630; active = well fitted curve in the direction sought with a large enough effect; an effect the other way counts as inactive or inconclusive)
# Summary of the method: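 The SH-SY5Y reporter protocol was run at 3 concentrations up to 38.3 uM (primary) or 11 concentrations (follow-up): 16 h compound, 100 nM thapsigargin for 4 h, then extracellular luciferase luminescence.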
# [5] = Primary qHTS for inhibitors of La Crosse Virus (LACV) - induced cell death in SH-SY5Y cells (AID 1508616; active = well fitted curve in the direction sought with a large enough effect; an effect the other way counts as inactive or inconclusive;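 also: top concentration of the series differs between compounds; higher means more rescue of cells from virus-induced death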)
# Summary of the method: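 SH-SY5Y, 6000 cells/well; cpd via pin tool in DMSO; LACV 0.01 MOI; 6 d 37C 5% CO2; ATPLite, 5 min RT; luminescence normalized to ±virus DMSO controls.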
# [6] = biological target: Cytochrome P450 2C9 (Homo sapiens) (UniProt P11712); experiment: Cytochrome P450 family 2 subfamily C member 9 (CYP2C9) small molecule antagonists: luciferase biochemical (cell-free) qHTS assay (AID 1645842; active = well fitted curve in the direction sought with a large enough effect in the repeat runs; an effect the other way counts as inactive or inconclusive; also: nearly all actives have a fitted effect of over 55% in size; also: potency is read from the fitted curve at half-maximal effect)
# Summary of the method: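 P450-Glo CYP2C9 system: proluciferin substrate with enzyme in mix containing 0.4% BSA, 10 min at room temperature, then NADPH regeneration solution added and incubated 1 h at 37C. Detection reagent stopped reaction; luminescence read after 20 min as RLU.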
# [7] = biological target: Calcium and integrin-binding protein 1 (Homo sapiens) (UniProt Q99828); experiment: Validation qHTS for Identification of Calcium Integrin Binding protein 1 (CIB1) Competitor (AID 1508618; active = well fitted curve in the direction sought with a large enough effect; an effect the other way counts as inactive or inconclusive; also: potency is read from the fitted curve at half-maximal effect)
# Summary of the method: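 In this qHTS validation, the LOPAC set (up to 114 uM) was tested for blocking CIB1 binding to a fluorescein-tagged alphaIIb peptide, with FP detection at 480/540 nm.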
# [8] = A High-Content qHTS Against Drug Library for the Identification of Small Molecules that Inhibit DYT1 Early Onset Primary Dystonia-Associated Cell Pathology (AID 1645839)
# Summary of the method: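 Induced EGFP-delE TorsinA cells are imaged after 48 h of compound treatment. Punctate fusion-protein distribution gives the %pathology value, while nuclei counts flag toxicity. Wild-type EGFP-hTOR1A cells define the normal pattern.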
# [9] = biological target: Cytochrome P450 2D6 (Homo sapiens) (UniProt P10635); experiment: Cytochrome P450 family 2 subfamily D member 6 (CYP2D6) small molecule antagonists: luciferase biochemical (cell-free) qHTS assay (AID 1645840; active = well fitted curve in the direction sought with a large enough effect in the repeat runs; an effect the other way counts as inactive or inconclusive; also: nearly all actives have a fitted effect of over 55% in size; also: potency is read from the fitted curve at half-maximal effect)
# Summary of the method: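 P450-Glo CYP2D6 system: proluciferin substrate converted by enzyme to luciferin, read by luminescence proportional to activity. Enzyme-substrate mix with compound 10 min at room temperature, then NADPH regeneration 1 h before detection reagent.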
# [10] = Confirmatory qHTS to identify inhibitors of SARS-CoV-2 cell entry (AID 1645844); also: potency is read from the fitted curve at half-maximal effect; nearly all actives have a fitted effect of over 45% in size
# Summary of the method: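 Using stable human ACE2 Expi293F cells, compounds preincubated 1 hr before spike pseudoparticle infection; luciferase signal after 48 hr at 37C, 5% CO2, normalised to spike PP and no-fusion-protein PP wells.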
# [11] = VSVG counterscreen qHTS to identify inhibitors of SARS-CoV-2 cell entry (AID 1645847); also: potency is read from the fitted curve at half-maximal effect; nearly all actives have a fitted effect of over 65% in size
# Summary of the method: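 Counterscreen using VSV-G (not spike) pseudotyped MLV particles on ACE2-expressing Expi293F cells after 1 h compound preincubation; infection ran 48 h at 37 °C. Data normalized to VSV-G PP and bald-PP wells.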
# [12] = Counterscreen qHTS for small molecule stabilizers of the endoplasmic reticulum resident proteome: GLuc-NoTag assay (AID 1508627; active = well fitted curve in the direction sought with a large enough effect; an effect the other way counts as inactive or inconclusive)
# Summary of the method: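 Secreted GLuc lacking the SERCaMP modification is measured in SH-SY5Y cells exposed to compound for 19 h and then to thapsigargin (100 nM, 4 h) to deplete ER calcium; hits retested at 11 concentrations, up to 76.6 uM.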
# [13] = Confirmatory qHTS for small molecule stabilizers of the endoplasmic reticulum resident proteome: Secreted ER Calcium Modulated Protein (SERCaMP) assay (AID 1508628; active = well fitted curve in the direction sought with a large enough effect; an effect the other way counts as inactive or inconclusive; also: potency is read from the fitted curve at half-maximal effect; nearly all actives have a fitted effect of over 40% in size)
# Summary of the method: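 Reporter secretion upon ER calcium depletion (100 nM thapsigargin, 4 h, 37C) is measured as medium luminescence with coelenterazine, after 16 h compound pretreatment of SH-SY5Y-GLuc-SERCaMP cells; primary at three concentrations up to 38.3 uM, follow-up at 11 (up to 76.6 uM).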
# [14] = biological target: Calcium and integrin-binding protein 1 (Homo sapiens) (UniProt Q99828); experiment: Confirmatory qHTS for Identification of Calcium Integrin Binding Protein 1 (CIB1) Competitor (AID 1508617; active = well fitted curve in the direction sought with a large enough effect; an effect the other way counts as inactive or inconclusive; also: nearly all actives have a fitted effect of over 65% in size)
# Summary of the method: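 Binding competition between test compounds and fluorescent alphaIIb peptide for 1 uM CIB1-GST is monitored by FP at 480/540 nm. Final compound range is up to 114 uM; unlabeled peptide serves as reference competitor.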
# Chain of Cytochrome P450 2D6 (Homo sapiens) (P10635 whole entry, looked up): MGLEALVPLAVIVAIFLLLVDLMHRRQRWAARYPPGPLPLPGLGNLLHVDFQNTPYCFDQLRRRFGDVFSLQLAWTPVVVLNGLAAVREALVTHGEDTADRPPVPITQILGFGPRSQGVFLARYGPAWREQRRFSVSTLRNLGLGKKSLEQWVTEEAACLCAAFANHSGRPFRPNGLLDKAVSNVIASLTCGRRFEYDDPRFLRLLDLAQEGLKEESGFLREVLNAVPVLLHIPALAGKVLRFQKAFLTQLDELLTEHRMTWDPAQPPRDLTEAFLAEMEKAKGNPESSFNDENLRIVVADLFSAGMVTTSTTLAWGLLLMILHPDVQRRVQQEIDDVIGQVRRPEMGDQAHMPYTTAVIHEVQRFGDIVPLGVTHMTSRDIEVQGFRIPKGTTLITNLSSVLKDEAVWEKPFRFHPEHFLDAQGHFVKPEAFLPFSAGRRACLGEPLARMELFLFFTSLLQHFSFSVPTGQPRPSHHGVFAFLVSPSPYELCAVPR
# Chain of Calcium and integrin-binding protein 1 (Homo sapiens) (Q99828 whole entry, looked up): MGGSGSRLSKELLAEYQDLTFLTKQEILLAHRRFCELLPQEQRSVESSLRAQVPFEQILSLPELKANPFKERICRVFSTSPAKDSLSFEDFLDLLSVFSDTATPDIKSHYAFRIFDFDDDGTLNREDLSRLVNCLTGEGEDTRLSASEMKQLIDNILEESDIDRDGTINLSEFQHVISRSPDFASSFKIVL
# Chain of Cytochrome P450 2C9 (Homo sapiens) (P11712 whole entry, looked up): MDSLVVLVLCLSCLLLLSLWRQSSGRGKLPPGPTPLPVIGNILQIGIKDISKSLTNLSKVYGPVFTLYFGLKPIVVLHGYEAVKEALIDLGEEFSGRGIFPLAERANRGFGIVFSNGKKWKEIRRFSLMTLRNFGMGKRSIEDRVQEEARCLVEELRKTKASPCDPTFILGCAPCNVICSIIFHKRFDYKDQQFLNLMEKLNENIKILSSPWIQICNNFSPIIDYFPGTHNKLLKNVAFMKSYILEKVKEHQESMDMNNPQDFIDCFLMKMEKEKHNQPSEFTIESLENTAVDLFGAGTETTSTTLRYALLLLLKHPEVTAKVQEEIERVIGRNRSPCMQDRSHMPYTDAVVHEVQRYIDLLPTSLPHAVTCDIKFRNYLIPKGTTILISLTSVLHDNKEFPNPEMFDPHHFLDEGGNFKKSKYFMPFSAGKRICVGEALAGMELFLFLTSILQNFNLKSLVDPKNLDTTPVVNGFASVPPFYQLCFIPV
compound,measurement,setting,value
CC1(C)NC(=O)N(c2ccc([N+](=O)[O-])c(C(F)(F)F)c2)C1=O,Potency,[1],inactive
same,"activity change, negative = inhibition",[2],-23.9%
COC1(CS(=O)c2ccccc2)CCN(CCc2c[nH]c3ccc(F)cc23)CC1 (stereo not drawn),Potency,[3],inactive
same,outcome,[4],inactive
same,Potency,[1],inactive
COc1cc([C@@H]2c3cc4c(cc3[C@H](O)[C@H]3COC(=O)[C@H]23)OCO4)cc(OC)c1OC,"activity change, negative = inhibition",[2],-79.7%
O=c1oc2ccccc2c(O)c1C(CC(O)c1ccc(-c2ccc(Br)cc2)cc1)c1ccccc1 (stereo not drawn),Potency,[5],inactive
same,outcome,[4],inactive
same,Potency,[6],4.36 µM (active)
Cn1cnc2c(F)c(Nc3ccc(Br)cc3Cl)c(C(=O)NOCCO)cc21,Potency,[1],inactive
same,"activity change, negative = inhibition",[2],-32.9%
CCCN1CCC[C@@H]2Cc3nc(N)ncc3C[C@H]21,Potency,[7],inactive
same,outcome,[4],inactive
same,Potency,[8],inactive
same,Potency,[9],9.77 µM (active)
same,Potency,[6],inactive
Cc1ccc(-n2nc(C(C)(C)C)cc2NC(=O)Nc2ccc(OCCN3CCOCC3)c3ccccc23)cc1,Potency,[1],inactive
same,"activity change, negative = inhibition",[2],-13.7%
Cc1sc2c(c1C)C(c1ccc(Cl)cc1)=N[C@@H](CC(=O)OC(C)(C)C)c1nnc(C)n1-2,outcome,[4],inactive
same,Potency,[9],inactive
same,Potency,[6],10.7 µM (active)
same,"activity change, negative = inhibition",[2],-18.3%
CC[C@]1(O)C[C@H]2CN(CCc3c([nH]c4ccccc34)[C@@](C(=O)OC)(c3cc4c(cc3OC)N(C=O)[C@H]3[C@@](O)(C(=O)OC)[C@H](OC(C)=O)[C@]5(CC)C=CCN6CC[C@]43[C@@H]65)C2)C1,Potency,[10],0.0383 µM (active)
same,"activity change, negative = inhibition",[2],-77.7% and -70.4%
same,Potency,[11],0.0171 µM (active)
CC(C)(N)Cc1ccc(Cl)cc1,Potency,[5],inactive
same,Potency,[8],inactive
same,Potency,[9],6.17 µM (active)
same,Potency,[6],inactive
N[C@@H](Cc1cc(I)c(Oc2cc(I)c(O)c(I)c2)c(I)c1)C(=O)O,Potency,[1],inactive
same,"activity change, negative = inhibition",[2],-14.2%
COc1ccc2c(c1OC)CN1CCc3cc4c(cc3C1C2)OCO4 (stereo not drawn),Potency,[5],inactive
same,Potency,[8],inactive
same,Potency,[9],0.0309 µM (active)
same,Potency,[6],19.5 µM (active)
C=CC(=O)Nc1cc2c(Nc3ccc(F)c(Cl)c3)ncnc2cc1OCCCN1CCOCC1,Potency,[1],35.5 µM (active)
Cc1c(OCC(F)(F)F)ccnc1CS(=O)c1nc2ccccc2[nH]1 (stereo not drawn),Potency,[2],inactive
Cc1cc(SCc2sc(-c3ccc(C(F)(F)F)c(F)c3)nc2C)ccc1OCC(=O)O,Potency,[3],inactive
same,outcome,[4],inactive
same,Potency,[1],inactive
same,Potency,[2],inactive
C[C@@H]1CC(=O)NN=C1c1ccc(NN=C(C#N)C#N)cc1,Potency,[1],inactive
C[C@@H]1[C@@H](CC(C[C@H]2O[C@@H]3O[C@]4(C)CC[C@@H]5[C@H](C)CC[C@@H]([C@H]2C)[C@@]35OO4)C[S+](=O)([O-])c2ccc(COC(=O)N(C)C)cc2)O[C@@H]2O[C@]3(C)CC[C@H]4[C@H](C)CC[C@@H]1[C@@]24OO3 (stereo partly drawn),Potency,[3],inactive
same,outcome,[4],inactive
COc1cc(Nc2c(C#N)cnc3cc(OCCCN4CCN(C)CC4)c(OC)cc23)c(Cl)cc1Cl,Potency,[10],19.2 µM (active)
same,Potency,[2],3.16 µM (active)
CC(C)Oc1ccc2c(=O)c(-c3ccccc3)coc2c1,Potency,[2],inactive
CC1=C2C[C@@H]3[C@@H](CC=C4C[C@@H](O)CC[C@@]43C)[C@@H]2CC[C@]12O[C@H]1C[C@H](C)CN[C@H]1[C@H]2C,Potency,[3],inactive
same,outcome,[4],inactive
CCC(=O)C(CC(C)N(C)C)(c1ccccc1)c1ccccc1 (stereo not drawn),Potency,[3],inactive
same,Potency,[12],inactive
same,Potency,[13],35.5 µM (active)
same,Potency,[9],0.898 µM (active)
same,Potency,[6],inactive
CCc1nc(N)nc(N)c1-c1ccc(Cl)cc1,Potency,[1],14.1 µM (active)
COc1c(C)c2c(c(O)c1C/C=C(\C)CCC(=O)OCCN1CCOCC1)C(=O)OC2,Potency,[10],0.0764 µM (active)
same,Potency,[1],inactive
same,"activity change, negative = inhibition",[2],-45.8%
same,Potency,[11],0.429 µM (active)
Cn1ccc2cc3c(cc21)CCN3C(=O)Nc1cccnc1,Potency,[1],inactive
Cc1nc(Nc2ncc(C(=O)Nc3c(C)cccc3Cl)s2)cc(N2CCN(CCO)CC2)n1,Potency,[1],inactive
same,Potency,[11],3.83 µM (active)
C[C@@H](NCCCc1cccc(C(F)(F)F)c1)c1cccc2ccccc12,Potency,[2],20 µM (active)
COc1cc(NCc2ccc3nc(N)nc(N)c3c2C)cc(OC)c1OC,Potency,[1],11.2 µM (active) and 1.12 µM (active)
same,Potency,[2],2.82 µM (active)
CO[C@@H](C(=O)N1Cc2[nH]nc(NC(=O)c3ccc(N4CCN(C)CC4)cc3)c2C1)c1ccccc1,Potency,[10],0.482 µM (active)
same,"activity change, negative = inhibition",[2],-64.7%
CC[C@@H](CO)NC(=O)[C@@H]1C=C2c3cccc4c3c(cn4C)C[C@H]2N(C)C1,outcome,[14],inactive
same,Potency,[7],44.7 µM (active)
same,outcome,[4],inactive
same,Potency,[8],inactive
same,Potency,[9],12.3 µM (active)
C[C@@H]1[C@@H](C(=O)C[C@H]2O[C@@H]3O[C@]4(C)CC[C@@H]5[C@H](C)CC[C@@H]([C@H]2C)[C@@]35OO4)O[C@@H]2O[C@]3(C)CC[C@H]4[C@H](C)CC[C@@H]1[C@@]24OO3,outcome,[4],inactive
